From PubChem
Hits are enriched below; roughly 3.8% of the tested compounds scored in any of these assays.
Nrf2 ARE act: activates Nrf2 signaling. AREc32 ARE-luciferase reporter (MCF7-derived line), luminescence, 24 h. Potency, µM (top dose mostly 46.1 µM), actives largely listed as activators. 0.31% of 410,000 active. AID 624171; further: nearly all actives have a fitted effect of over 65% in size
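Luminescent ARE reporter assay in AREc32_Fluc cells: overnight plating at 37 deg C, 24 hr compound incubation, Steady-Glo added, 30 min RT before reading.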
ELG1 DNA repair: blocks ELG1-dependent DNA repair in HEK293T cells. Potency, µM (highest dose often 46.1 µM), usual class: inhibitors. AID 504467. 2.3% of 330,000 active. HEK293T ELG1-luciferase reporter, luminescence, 16 h; DNA damage induced by 5-fluorouridine; further: nearly all actives have a fitted effect of over 55% in size
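Reporter activity after DNA damage by 5-fluorouridine is monitored. Compound-treated cells incubate 16 hr at 37 °C, then ONE-Glo is added for 30 min before luminescence reading.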
A549 viability: kills or reduces viability of A549 cells in Nrf2 counter-screen | A549 ARE-Fluc cells, CellTiter-Fluor viability, 18-24 h | Potency, µM (top dose mostly 46 µM), most hits filed as inhibitors | 0.16% of 390,000 active
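A549 ARE_Fluc cells in 5% FBS OPTI-MEM were exposed to compounds in concentration-response for 18-24 h at 37 deg C. Viability was read by CellTiter-Fluor fluorescence (Ex 405/Em 525) after 30 min, before the luciferase read.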
Nrf2 inh: inhibitors of Nrf2 signaling; 2.1% of 360,000 active; Potency, µM (highest dose often 46 µM), hits mostly inhibitors; A549 ARE-Fluc reporter, luciferase luminescence, 18-24 h; further: nearly all actives have a fitted effect of over 60% in size
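A549 ARE_Fluc cells, 5000/well, 5% FBS OPTI-MEM; compounds in dose-response, 18-24 h at 37 °C/5% CO2; CellTiter-Fluor viability read (Ex 405/Em 525), then BugLite luciferase luminescence = Nrf2 activity.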
mIDH1 inhibitor: blocks human mutant IDH1 R132H enzyme; IDH1-R132H enzyme, NADPH consumption, diaphorase/resazurin fluorescence; Potency, µM (series often up to 76.6 µM), most hits filed as inhibitors; 0.093% of 390,000 active; AID 602179; further: nearly all actives have a fitted effect of over 65% in size
Target sequence (O75874 whole entry R132H, stated change not applied): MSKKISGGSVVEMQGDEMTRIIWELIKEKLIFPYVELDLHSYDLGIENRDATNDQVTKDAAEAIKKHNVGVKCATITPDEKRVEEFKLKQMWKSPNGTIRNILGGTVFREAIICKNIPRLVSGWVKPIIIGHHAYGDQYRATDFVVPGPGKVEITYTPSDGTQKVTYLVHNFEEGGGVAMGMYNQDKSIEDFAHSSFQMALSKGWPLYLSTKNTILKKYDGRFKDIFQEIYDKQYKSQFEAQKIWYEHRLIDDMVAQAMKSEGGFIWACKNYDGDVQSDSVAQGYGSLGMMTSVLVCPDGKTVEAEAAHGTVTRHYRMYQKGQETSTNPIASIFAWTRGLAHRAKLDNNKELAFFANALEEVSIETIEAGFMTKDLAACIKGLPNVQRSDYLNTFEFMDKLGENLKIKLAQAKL
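IDH1-R132H (0.5 ug/mL dispensed) in pH 7.5 Tris buffer was preincubated 30 min with compound, then given a substrate mix of 0.016 mM NADPH and 2 mM alpha-KG for 80 min at room temperature; remaining NADPH was read by diaphorase/resazurin fluorescence.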
A number is an active result; - = inactive; ? = inconclusive; . = not tested or not shown; [ ] = another dose, or the depositor's remark. The call rests on the fitted dose curve; in most records, active means well fitted curve in the direction sought with a large enough effect; inconclusive means small, poorly fitted or top-dose-only effect, or another doubt; inactive means no such curve, though single readings can be large; an effect the other way counts as inactive or inconclusive.

SMILES | Nrf2 ARE act | ELG1 DNA repair | A549 viability | Nrf2 inh | mIDH1 inhibitor
CN(Cc1ccccc1)c1ccc(C(CC(N)=O)NC(=O)c2ccccc2)cc1[N+](=O)[O-] (stereo not drawn) | - | - | ? | 10µM | -
COc1ccc(CCC(=O)Nc2ccc(OC)c(S(=O)(=O)N3CCCCC3)c2)cc1 | - | ? | ? | 16.4µM | -
Cc1ccc(NC(=O)Cc2ccccc2F)cc1S(=O)(=O)N1CCCCCC1 | - | 12µM | - | ? | -
Cc1ccc(C)c(OCC(O)CN2CCN(CCN3C(=O)c4cccc5cccc(c45)C3=O)CC2)c1 (stereo not drawn) | - | 18µM | ? | ? | -
COc1ccc(N2C(=O)/C(=C\c3ccco3)N=C2SCC(=O)NC(C)C)cc1Cl | - | ? | - | - | -
O=C(C[C@@H]1C/C=C\C[C@H](NC(=O)OCC2c3ccccc3-c3ccccc32)C(=O)OC[C@H]2CCCN2C1=O)N[C@@H](CO)Cc1ccccc1 | - | 15µM | - | - | -
CCN(CC)S(=O)(=O)c1ccc(NC(=O)Nc2cccc(C(F)(F)F)c2)cc1 | - | ? | ? | 21µM | -
Fc1ccc(CNc2ccc(N3CCN(Cc4ccccc4)CC3)cc2)cc1 | -[9.22 µM] | 7.3µM | - | ? | -
CCOC(=O)c1c(C)n(C)c2ccc(OCC(O)Cn3nc(C)cc3C)cc12 (stereo not drawn) | - | 21µM | - | - | -
CCN1CCN(c2nc3c(S(=O)(=O)c4ccc(Br)cc4)nnn3c3ccsc23)CC1 | - | . | - | ? | -
O=C(CCc1nnc2n(Cc3ccc(F)cc3)c(=O)c3ccccc3n12)NCCN1CCOCC1 | - | - | - | - | -
Cc1cccc(-n2nc(C(=O)c3ccco3)cc(-c3nc4ccccc4[nH]3)c2=N)c1 | - | 13µM | ? | - | -
Cc1ccc(NC(=O)c2cc(S(=O)(=O)N3CCCCC3)cs2)cc1 | - | ? | - | 8.2µM | -
COc1ccc(NC(=O)c2sc3nc4c(cc3c2N)CN(C(C)C)CC4)c(OC)c1 | - | . | - | - | -
O=C(Nc1ccccc1Cl)c1ccc2c(=O)n3c(nc2c1)CCC3 | - | ? | - | ? | -
Cc1ccc(NC(=O)c2ccc(=O)[nH]n2)cc1S(=O)(=O)Nc1ccccc1Cl | - | - | - | - | -
O=c1c2ccccc2nc(SCc2nc3ccccc3s2)n1Cc1ccco1 | - | ? | -[1.84 µM] | 4.6µM | -
Cc1nc2cc(NS(=O)(=O)c3ccccc3F)ccc2s1 | - | - | - | - | -
O=C(NC1CCOC1)c1cc(COc2cccc(C(F)(F)F)c2)on1 (stereo not drawn) | - | ? | - | - | -
CSc1ccc(C(=O)C2CCCN(S(=O)(=O)c3c(C)noc3C)C2)cc1 (stereo not drawn) | - | ? | - | 13µM | -
NC(=O)Cn1c(=O)n(CCC(=O)Nc2ccc(F)cc2)c(=O)c2sccc21 | - | - | - | - | -
CCOC(=O)c1cnc(-n2nc(C)cc2C)nc1NCc1ccc2c(c1)OCO2 | - | 21µM | - | ? | -
CC[C@@H](C)[C@@H](C(=O)N1CCN(C(=O)OC(C)(C)C)CC1)n1cc(CCCCNC(=O)OC(C)(C)C)nn1 | - | 21µM | - | ? | -
COc1ccc(Cl)cc1NC(=O)CN(C)C(=O)CCC(=O)c1cc(C)sc1C | - | ? | 16µM | 8.2µM | -
Cc1cc(-c2ccccc2)nc(N/N=C/c2ccc([N+](=O)[O-])cc2)n1 | - | 13µM | - | ? | -
SMILES | Nrf2 ARE act | ELG1 DNA repair | A549 viability | Nrf2 inh | mIDH1 inhibitor
COc1ccc(/C=C2\CCC/C(=C\c3ccc(OC)c(OC)c3OC)C2=O)c(OC)c1OC | - | 23µM | ? | 8.2µM | -
COc1cccc(-c2cc(C(=O)Nc3cc(Cl)ccc3O)on2)c1 | 7.9µM | . | - | - | -
COc1cc(C(C(=O)NC2CCCCC2)N(Cc2cccs2)C(=O)Cc2c[nH]c3ccccc23)cc(OC)c1OC (stereo not drawn) | - | 14.6µM | - | - | -
Cc1nc(Nc2ccc(Cl)cc2)c2nnn(Cc3ccccc3)c2n1 | - | - | - | - | -
CCOc1ccc(CN(C)CC(=O)Nc2ccc3c(c2)CCC3)cc1OC | - | 16µM | - | - | -
CSc1cccc(NC(=O)C(c2ccccc2)N2Cc3ccccc3C2=O)c1 (stereo not drawn) | - | . | - | ? | -
c1ccc(-c2nc(NC3CCCC3)c3ccccc3n2)cc1 | - | ? | ? | 23.1µM | -
CCCCN(C)c1nnc(NC(=O)Nc2cccc(C(C)=O)c2)s1 | - | . | - | - | -
Cc1cc(-c2ccccc2)nc(N/N=C/c2ccccc2)n1 | - | ? | - | ? | -
CCOC(=O)N1CCc2c(sc(NCc3ccc(N(CC)CC)cc3)c2C(=O)Nc2cc(OC)ccc2OC)C1 | - | . | - | . | -
Cc1nc2ccc(S(=O)(=O)CCC(=O)Nc3ccc(F)cc3C)cc2s1 | - | . | - | - | -
CC(=O)Nc1ccc(S(=O)(=O)NC2=C(N3CCN(C)CC3)C(=O)c3ccccc3C2=O)cc1 | - | 18µM | - | - | -
Cn1cc(/C=C/c2cc[n+](C)cc2)c2cc(Cl)ccc21 | - | ? | ? | 10µM | -
c1ccc(CCNc2ccccn2)nc1 | - | . | - | - | -
Cn1c(SCc2ccccc2)nc2ccsc2c1=O | 13µM | ? | - | 16µM | -
COc1ccc2nc(C)cc(SCC(=O)N/N=C/c3ccc(O)c(O)c3)c2c1 | - | - | - | - | -
O=C(Cn1ncc2c1-c1ccccc1OC2)N1CCN(Cc2ccc3c(c2)OCO3)CC1 | - | 23µM | - | - | -
O=C(CN(Cc1ccco1)C(=O)c1ccc([N+](=O)[O-])cc1)Nc1ccccc1C(F)(F)F | - | - | - | - | -
COc1ccc(CCNc2nc(-c3ccccn3)cs2)cc1OC | - | 18µM | - | - | -
CCCNC(=O)Nc1ccc2c(c1)N(C)C(=O)c1ccccc1S2 | - | - | - | - | -
O=C(Nc1ccccc1C(F)(F)F)N1CCN(c2ccc3nnc(-c4ccc(F)cc4)n3n2)CC1 | - | 11.6µM | - | ? | -
Cc1ccc(N2CC(c3nc4ccccc4n3CCC3CCCCC3)CC2=O)cc1 (stereo not drawn) | - | . | - | - | -
CCOC(=O)c1[nH]c(C)c(CCC(=O)NCc2ccccc2Cl)c1C | - | . | - | . | -
Nc1nccc(/C=C/c2c(Cl)cccc2Cl)n1 | 11µM | ? | - | - | -
CN1C(=O)/C(=C2/C=Cc3ccccc3N2CCCS(=O)(=O)O)SC1=S | - | - | 21µM | - | -
SMILES | Nrf2 ARE act | ELG1 DNA repair | A549 viability | Nrf2 inh | mIDH1 inhibitor
CCOc1ccc(C(C)NC(=S)NC2CCCCC2)cc1OCC (stereo not drawn) | - | 23µM | - | ? | -
Cc1cc(Nc2ccc(O)cc2)n2c(nc3ccccc32)c1C#N | - | - | - | - | -
COc1ccc(CCNC(=O)CCSCc2ccccc2Cl)cc1OC | - | . | - | . | -
O=S(=O)(c1ccc2c(c1)OCCO2)N1CCN(S(=O)(=O)c2ccc(Br)cc2F)CC1 | . | . | - | - | .
CN(Cc1cnc2nc(N)nc(N)c2n1)c1ccc(C(=O)NC(CCC(=O)O)C(=O)O)cc1C(F)(F)F (stereo not drawn) | - | . | - | ? | -
Cc1cccc(N2CCN(C(=O)CCCn3c(=O)c4cccn4c4cccnc43)CC2)c1C | - | 16µM | - | ? | -
CCOC(=O)c1csc(NC(=O)c2ccc(S(=O)(=O)N(C)C)cc2)n1 | - | 7.3µM | - | ? | -
